# Data reported in ChEMBL document CHEMBL1961873, “Compounds: GSK PKIS; Assays: Nanosyn kinase panel” (2012).
# Key:
# [1] = molecular target: T1, Inhibitor of nuclear factor kappa-B kinase subunit epsilon (Homo sapiens) (UniProt Q14164); conditions: at 1 µM;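 further: reported values are averaged percent inhibition figures against human IKKε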
# T1 sequence (whole entry): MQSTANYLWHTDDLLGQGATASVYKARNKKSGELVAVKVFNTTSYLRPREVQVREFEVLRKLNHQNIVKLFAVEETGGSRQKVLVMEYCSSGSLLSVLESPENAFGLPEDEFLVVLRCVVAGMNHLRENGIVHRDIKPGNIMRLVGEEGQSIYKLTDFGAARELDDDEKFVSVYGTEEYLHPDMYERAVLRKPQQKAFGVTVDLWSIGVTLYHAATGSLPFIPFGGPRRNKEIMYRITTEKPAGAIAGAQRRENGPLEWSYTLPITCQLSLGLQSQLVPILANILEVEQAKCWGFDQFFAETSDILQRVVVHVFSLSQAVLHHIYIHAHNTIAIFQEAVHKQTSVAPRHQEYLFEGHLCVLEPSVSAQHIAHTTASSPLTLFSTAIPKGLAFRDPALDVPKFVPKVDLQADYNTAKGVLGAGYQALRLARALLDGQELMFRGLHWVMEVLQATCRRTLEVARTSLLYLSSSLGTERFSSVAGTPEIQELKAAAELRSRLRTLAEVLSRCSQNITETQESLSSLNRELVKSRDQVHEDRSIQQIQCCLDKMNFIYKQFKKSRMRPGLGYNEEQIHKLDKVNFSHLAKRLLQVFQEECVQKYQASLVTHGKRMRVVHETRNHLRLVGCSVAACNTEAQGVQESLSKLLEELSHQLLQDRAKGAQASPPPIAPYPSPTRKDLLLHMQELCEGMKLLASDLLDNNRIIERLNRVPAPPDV
# [2] = molecular target: T2, Serine/threonine-protein kinase Nek1 (Homo sapiens) (UniProt Q96PY6); conditions: at 0.1 µM
# T2 sequence (whole entry): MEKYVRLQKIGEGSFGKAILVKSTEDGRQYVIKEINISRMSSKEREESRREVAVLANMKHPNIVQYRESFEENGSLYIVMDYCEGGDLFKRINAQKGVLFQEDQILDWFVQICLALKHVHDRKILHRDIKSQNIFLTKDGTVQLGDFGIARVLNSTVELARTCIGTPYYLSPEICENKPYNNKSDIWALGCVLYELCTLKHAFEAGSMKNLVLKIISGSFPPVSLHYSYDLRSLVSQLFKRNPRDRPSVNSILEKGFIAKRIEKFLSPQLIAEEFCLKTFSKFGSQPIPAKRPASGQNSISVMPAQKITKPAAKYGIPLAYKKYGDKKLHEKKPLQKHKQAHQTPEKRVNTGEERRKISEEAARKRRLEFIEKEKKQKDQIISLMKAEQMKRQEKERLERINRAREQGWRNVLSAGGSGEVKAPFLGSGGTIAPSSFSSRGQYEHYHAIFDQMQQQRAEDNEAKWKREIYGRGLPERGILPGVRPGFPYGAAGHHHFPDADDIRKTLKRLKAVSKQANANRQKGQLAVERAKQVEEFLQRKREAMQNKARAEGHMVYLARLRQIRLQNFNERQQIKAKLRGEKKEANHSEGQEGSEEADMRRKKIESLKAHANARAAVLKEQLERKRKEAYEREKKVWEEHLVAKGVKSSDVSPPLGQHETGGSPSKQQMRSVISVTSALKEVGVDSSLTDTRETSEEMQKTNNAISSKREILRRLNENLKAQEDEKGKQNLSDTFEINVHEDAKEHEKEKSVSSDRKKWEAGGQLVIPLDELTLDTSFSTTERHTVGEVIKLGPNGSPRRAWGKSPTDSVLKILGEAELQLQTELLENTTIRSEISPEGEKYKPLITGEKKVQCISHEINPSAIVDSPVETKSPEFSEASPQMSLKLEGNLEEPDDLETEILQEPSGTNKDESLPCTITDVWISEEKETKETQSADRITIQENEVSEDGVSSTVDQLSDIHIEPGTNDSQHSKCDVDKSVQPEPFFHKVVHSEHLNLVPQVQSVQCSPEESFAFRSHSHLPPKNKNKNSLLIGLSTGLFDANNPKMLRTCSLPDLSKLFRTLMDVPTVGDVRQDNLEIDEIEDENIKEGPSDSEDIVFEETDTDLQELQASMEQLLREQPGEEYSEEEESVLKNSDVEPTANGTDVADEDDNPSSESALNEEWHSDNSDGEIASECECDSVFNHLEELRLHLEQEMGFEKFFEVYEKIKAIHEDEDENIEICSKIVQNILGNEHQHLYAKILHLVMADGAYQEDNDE
# [3] = molecular target: T2, Serine/threonine-protein kinase Nek1 (Homo sapiens); conditions: at 1 µM
# [4] = molecular target: T3, Serine/threonine-protein kinase Nek2 (Homo sapiens) (UniProt P51955); conditions: at 0.1 µM
# T3 sequence (whole entry): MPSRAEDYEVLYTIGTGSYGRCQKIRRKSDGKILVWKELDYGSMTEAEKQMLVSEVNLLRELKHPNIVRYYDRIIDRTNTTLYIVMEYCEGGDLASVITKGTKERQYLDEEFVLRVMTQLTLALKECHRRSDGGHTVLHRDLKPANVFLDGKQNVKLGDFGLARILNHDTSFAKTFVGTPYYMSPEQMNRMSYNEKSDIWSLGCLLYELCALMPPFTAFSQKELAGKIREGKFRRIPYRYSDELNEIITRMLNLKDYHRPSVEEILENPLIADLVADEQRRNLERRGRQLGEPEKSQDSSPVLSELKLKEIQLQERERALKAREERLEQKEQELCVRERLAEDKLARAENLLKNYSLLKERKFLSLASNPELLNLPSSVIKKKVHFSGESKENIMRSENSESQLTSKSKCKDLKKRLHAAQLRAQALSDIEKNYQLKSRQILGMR
# [5] = molecular target: T3, Serine/threonine-protein kinase Nek2 (Homo sapiens); conditions: at 1 µM
# [6] = molecular target: Serine/threonine-protein kinase Nek6 (Homo sapiens) (UniProt Q9HC98); conditions: at 0.1 µM
# [7] = molecular target: Serine/threonine-protein kinase Nek6 (Homo sapiens) (UniProt Q9HC98); conditions: at 1 µM
# [8] = molecular target: Serine/threonine-protein kinase Nek7 (Homo sapiens) (UniProt Q8TDX7); conditions: at 0.1 µM
# [9] = molecular target: Serine/threonine-protein kinase Nek7 (Homo sapiens) (UniProt Q8TDX7); conditions: at 1 µM
# [10] = molecular target: T4, Serine/threonine-protein kinase Nek9 (Homo sapiens) (UniProt Q8TD19); conditions: at 0.1 µM;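 further: reported value is the mean percent inhibition of NEK9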
# T4 sequence (whole entry): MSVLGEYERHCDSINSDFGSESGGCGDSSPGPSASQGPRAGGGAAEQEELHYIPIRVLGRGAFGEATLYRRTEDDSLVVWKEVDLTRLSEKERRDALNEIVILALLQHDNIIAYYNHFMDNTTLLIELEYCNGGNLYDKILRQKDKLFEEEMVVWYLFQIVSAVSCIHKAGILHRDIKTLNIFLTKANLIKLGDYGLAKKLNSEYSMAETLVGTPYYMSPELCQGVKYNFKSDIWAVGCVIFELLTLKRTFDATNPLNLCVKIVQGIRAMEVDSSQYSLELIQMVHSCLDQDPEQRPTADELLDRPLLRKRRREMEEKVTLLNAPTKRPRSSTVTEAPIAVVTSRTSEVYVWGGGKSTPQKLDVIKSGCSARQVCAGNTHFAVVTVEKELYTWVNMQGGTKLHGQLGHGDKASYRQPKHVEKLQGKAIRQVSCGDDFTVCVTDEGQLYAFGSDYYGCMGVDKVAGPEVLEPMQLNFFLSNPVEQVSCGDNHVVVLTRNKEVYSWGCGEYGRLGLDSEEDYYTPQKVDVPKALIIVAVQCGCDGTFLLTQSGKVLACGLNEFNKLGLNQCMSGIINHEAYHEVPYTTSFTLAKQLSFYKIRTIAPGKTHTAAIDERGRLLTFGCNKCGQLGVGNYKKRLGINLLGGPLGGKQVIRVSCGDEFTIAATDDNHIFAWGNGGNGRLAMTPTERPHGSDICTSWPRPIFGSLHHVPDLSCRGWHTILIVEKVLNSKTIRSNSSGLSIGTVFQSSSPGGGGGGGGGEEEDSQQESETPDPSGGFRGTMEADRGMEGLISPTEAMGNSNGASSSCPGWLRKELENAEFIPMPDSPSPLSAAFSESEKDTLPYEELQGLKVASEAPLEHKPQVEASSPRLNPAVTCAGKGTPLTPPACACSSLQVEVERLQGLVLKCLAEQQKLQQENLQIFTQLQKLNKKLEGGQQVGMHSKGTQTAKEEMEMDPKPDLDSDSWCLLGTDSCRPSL
# Serine/threonine-protein kinase Nek6 (Homo sapiens), sequence (Q9HC98 whole entry): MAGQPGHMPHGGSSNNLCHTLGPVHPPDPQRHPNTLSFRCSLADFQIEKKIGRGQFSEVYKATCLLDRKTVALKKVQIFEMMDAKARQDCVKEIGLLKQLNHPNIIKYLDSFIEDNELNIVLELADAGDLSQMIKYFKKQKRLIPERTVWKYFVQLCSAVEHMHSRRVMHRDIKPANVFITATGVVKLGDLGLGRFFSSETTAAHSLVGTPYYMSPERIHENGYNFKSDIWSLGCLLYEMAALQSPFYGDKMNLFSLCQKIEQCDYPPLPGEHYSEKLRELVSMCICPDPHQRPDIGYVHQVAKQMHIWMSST
# Serine/threonine-protein kinase Nek7 (Homo sapiens), sequence (Q8TDX7 whole entry, looked up): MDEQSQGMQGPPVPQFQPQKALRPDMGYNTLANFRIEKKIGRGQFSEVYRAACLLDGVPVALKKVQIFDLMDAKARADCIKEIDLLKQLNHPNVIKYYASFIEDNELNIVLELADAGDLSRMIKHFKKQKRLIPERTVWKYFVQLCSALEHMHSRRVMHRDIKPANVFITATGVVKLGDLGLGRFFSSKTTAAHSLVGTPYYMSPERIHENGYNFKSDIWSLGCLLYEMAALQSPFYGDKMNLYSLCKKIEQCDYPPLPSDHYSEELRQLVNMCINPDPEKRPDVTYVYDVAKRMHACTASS
structure (smiles),measurement,setting,value
CC(C)COC(=O)c1ccc2c(c1)/C(=C/Nc1ccc(S(N)(=O)=O)cc1)C(=O)N2,inhibition,[1],93.4%
same,inhibition,[2],-1.61%
same,inhibition,[3],2.33%
same,inhibition,[4],-0.98%
same,inhibition,[5],0.66%
same,inhibition,[6],-0.45%
same,inhibition,[7],9.49%
same,inhibition,[8],0.03%
same,inhibition,[9],0.46%
same,inhibition,[10],-3.08%
